Test results as given in the supplement of paper PMC13380429.

Tested on: Vero E6 infected with SARS-CoV-2
Test: inhibition of SARS-CoV-2 cytopathic effect; higher = more antiviral protection, active = above 15
Conditions: 48 h

Measured: inhibition of SARS-CoV-2 cytopathic effect

CC(=O)O[C@@H]1CC[C@@]2(C)[C@@H](CC[C@]3(C)[C@@H]2C(=O)C=C2[C@@H]4[C@@H](C)[C@H](C)CC[C@]4(C)CC[C@]23C)[C@@]1(C)C(=O)O [acetyl-11-keto-beta-boswellic-acid]
inactive: 1 nM -1.38% | 8.33 nM -3.19% | 100 nM -1.26% | 833.33 nM -0.71% | 10000 nM -0.995%

O=C(O)c1ccc(-c2ccc3cc(O)c(C45CC6CC(CC(C6)C4)C5)cc3c2)cc1
inactive: 1 nM 5.35% | 8.33 nM 1.59% | 100 nM 3.64% | 833.33 nM 3.49% | 10000 nM 5.63%

Cc1cc(NC(=O)Nc2ccc(N(C)C)cc2)c2cc(F)cc(F)c2n1
inactive: 1 nM -0.11% | 8.33 nM 0.56% | 100 nM 1.66% | 833.33 nM 3.02% | 10000 nM 4.9%

O=c1oc2ccccc2c(O)c1Cc1c(O)c2ccccc2oc1=O [dicoumarol]
inactive: 1 nM 0.87% | 8.33 nM 0.88% | 100 nM -0.82% | 833.33 nM 1.35% | 10000 nM 3.32%

Cc1nnc(NS(=O)(=O)c2ccc(N)cc2)s1 [sulfamethizole]
inactive: 1 nM 3.32% | 8.33 nM 0.33% | 100 nM 0.51% | 833.33 nM 1.2% | 10000 nM 3.18%

c1ccc2c(Cc3c[nH]c4ccccc34)c[nH]c2c1 [3,3'-diindolylmethane]
inactive: 1 nM 0.74% | 8.33 nM 0.3% | 100 nM 4.3% | 833.33 nM 4.76% | 10000 nM 3.8%

CN(C)CC(=O)Nc1ccc2[nH]c(=O)c3ccccc3c2c1
inactive: 1 nM 1.34% | 8.33 nM 2.81% | 100 nM 1.23% | 833.33 nM 5.19% | 10000 nM 6.44%

CN(Cc1ccccc1)C(=O)[C@H](Cc1ccc2ccccc2c1)NC(=O)[C@@H]1CCCN1C(=O)Nc1ccccc1[N+](=O)[O-]
inactive: 1 nM -0.58% | 8.33 nM 2.06% | 100 nM 3.45% | 833.33 nM 5.13% | 10000 nM 1.31%

CC[C@@H]([C@H](C)O)n1ncn(-c2ccc(N3CCN(c4ccc(OC[C@@H]5CO[C@@](Cn6cncn6)(c6ccc(F)cc6F)C5)cc4)CC3)cc2)c1=O [posaconazole]
inactive: 1 nM 0.11% | 8.33 nM 0.51% | 100 nM 0.36% | 833.33 nM 2.23% | 10000 nM -6.91%

Cc1ncc(NC(=O)c2ccc(CN3CCN(C)CC3)c(C(F)(F)F)c2)cc1Nc1nccc(-c2cccnc2)n1 [flumatinib]
active: 10000 nM 66.1%
inactive: 1 nM 2.56% | 8.33 nM -0.34% | 100 nM 1.46% | 833.33 nM 3.69%

Clc1ccc2c(N3CCN(CCCN4CCN(c5ccnc6cc(Cl)ccc56)CC4)CC3)ccnc2c1 [piperaquine-phosphate]
inactive: 1 nM -0.04% | 8.33 nM 1.25% | 100 nM -0.14% | 833.33 nM -1.37% | 10000 nM -2.6%

OCc1ccc(CO)o1 [2,5-furandimethanol]
inactive: 1 nM -0.97% | 8.33 nM 0.38% | 100 nM 0.27% | 833.33 nM 2.21% | 10000 nM 0.97%

CCCCCCCCCCCCCCOC(=O)c1cccnc1 [myristyl-nicotinate]
inactive: 1 nM 0.94% | 8.33 nM 2.86% | 100 nM 0.68% | 833.33 nM 1.76% | 10000 nM 1.2%

CCCCCCCCCCC(C)(C)C(=O)Nc1c(OC)cc(OC)cc1OC
inactive: 1 nM 0.52% | 8.33 nM 6.1% | 100 nM 5.14% | 833.33 nM 0.51% | 10000 nM 0.93%

CCOC(=O)c1ncc2[nH]c3cccc(OC(C)C)c3c2c1C
inactive: 1 nM 2.48% | 8.33 nM -1.73% | 100 nM 3.11% | 833.33 nM 5.05% | 10000 nM 7.71%

COc1ccc(Cc2cnc(N)nc2N)cc1OC [diaveridine]
inactive: 1 nM -0.02% | 8.33 nM 0.43% | 100 nM -0.86% | 833.33 nM 2.81% | 10000 nM 0.75%

Cc1cccn2c(=O)c(-c3nnn[nH]3)cnc12 [pemirolast]
inactive: 1 nM -0.01% | 8.33 nM 0.57% | 100 nM 0.12% | 833.33 nM 3.15% | 10000 nM -1.12%

C[C@@H](O)[C@H]1C(=O)N2C(C(=O)O)=C(S[C@@H]3CN[C@H](C(=O)Nc4cccc(C(=O)O)c4)C3)[C@H](C)[C@H]12 [ertapenem]
inactive: 1 nM 0.22% | 8.33 nM 3.19% | 100 nM 1.71% | 833.33 nM 2.2% | 10000 nM 2.62%

CCc1cncnc1N1CCN(Cc2nc3cc(C(F)(F)F)ccc3[nH]2)CC1
inactive: 1 nM 1.34% | 8.33 nM -0.7% | 100 nM 1.45% | 833.33 nM 8.5% | 10000 nM -4.66%

CC(=O)O[C@]1(C(C)=O)CC[C@H]2[C@@H]3C[C@H](C)C4=CC(=O)C=C[C@]4(C)[C@@]3(F)[C@@H](O)C[C@@]21C [fluorometholone-acetate]
inactive: 1 nM 0.25% | 8.33 nM 0.86% | 100 nM -0.18% | 833.33 nM 0.37% | 10000 nM -0.24%

CC(C)(C)c1cc(C=C(C#N)C#N)cc(Br)c1O
inactive: 1 nM 0.94% | 8.33 nM -0.19% | 100 nM 0.29% | 833.33 nM -1.48% | 10000 nM 4.93%

CCN(CC)CCCCNc1ncc2cc(-c3c(Cl)cccc3Cl)c(NC(=O)NC(C)(C)C)nc2n1
inactive: 1 nM -1.36% | 8.33 nM -1.31% | 100 nM 2.1% | 833.33 nM -1.78% | 10000 nM 13.4%

CCC1(c2ccccc2)C(=O)NCNC1=O [primidone]
inactive: 1 nM 0.5% | 8.33 nM -0.36% | 100 nM -1.1% | 833.33 nM 0.53% | 10000 nM 1.81%

O=C(O[C@@H]1Cc2c(O)cc(O)cc2O[C@@H]1c1cc(O)c(O)c(O)c1)c1cc(O)c(O)c(O)c1 [epigallocatechin-gallate-(-)]
inactive: 1 nM -3.81% | 8.33 nM 2.17% | 100 nM 0.79% | 833.33 nM 1.05% | 10000 nM 0.98%

CCN(CC)c1ccc(/C=N/NC(=O)c2ccc(O)cc2)cc1
inactive: 1 nM -0.79% | 8.33 nM 2.18% | 100 nM 0.82% | 833.33 nM -0.79% | 10000 nM 0.11%

COc1ccc(C(=O)C2CCN(CC(=O)N(Cc3nc4c(c(=O)[nH]3)COCC4)CC3CC3)CC2)cc1
inactive: 1 nM 1.44% | 8.33 nM -0.07% | 100 nM -1.36% | 833.33 nM 1.12% | 10000 nM -1.65%

Cc1ccc(Sc2cncc3sc(C(N)=O)cc23)cc1
inactive: 1 nM -1.26% | 8.33 nM -2.96% | 100 nM -2.49% | 833.33 nM -2.02% | 10000 nM 4.33%

Cc1noc(NS(=O)(=O)c2cccc3c(N(C)C)cccc23)c1C
inactive: 1 nM 0.18% | 8.33 nM 0.76% | 100 nM 0.03% | 833.33 nM 1.44% | 10000 nM 0.04%
